Source: PubChem BioAssay AID1508625 (Wald Lab, School of Medicine, Case Western Reserve …, 2021)

Assay: enhancers of NK cell killing of ovarian tumor cells, primary screen, imaging, OVCAR3, primary NK cells, calcein-AM imaging (AID 1508625);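 also: compound given to NK cells 16 h before adding targets at 1.5 to 1 ratio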
Conditions: OVCAR3 lysis by primary NK cells, at 5 µM; z-score: measured here: robust Z-score, single-point normalisation

Row | SMILES | corrected activity, negative = more killing [%] | z-score
1 | Cc1ccc(-n2cnc3cc(C(=O)NCC4CCCO4)ccc32)cc1Cl (configuration not stated) | -0.997 | -0.269
2 | O=C(Nc1ccc(Cl)cc1)c1ccc(F)c(S(=O)(=O)N2CCOCC2)c1 | -4.69 | -1.77
3 | Cc1ccc(C(=O)Nc2cccc(C(=O)O)c2)cc1S(=O)(=O)Nc1ccc(Br)cc1 | -15 | -3.16
4 | O=C1NC(=S)N(c2ccc(Cl)cc2)C(=O)C1=Cc1cc(Br)ccc1O | -3.58 | -1.85
5 | N#Cc1ccccc1NC(=O)CSc1nnc(N)s1 | 2.04 | 0.632
6 | COc1ccc(-c2csc(Nc3ccc(NC(C)=O)cc3)n2)cc1OC | 1.84 | 0.823
7 | COc1cc(NS(=O)(=O)c2ccc(NC(=O)c3ccc(OC)c(OC)c3)cc2)ncn1 | -3.26 | -1.01
8 | Cc1cc([N+](=O)[O-])ccc1N=Cc1ccc(Br)s1 | -2.22 | -0.944
9 | COc1ccc(C(=O)Nc2ccc(-c3nc4cc(C)cc(C)c4o3)cc2)cc1OC | 2.2 | 0.681
10 | Cc1ccc(Cn2c3[n+](c4ccccc42)CC(O)CS3)cc1 (configuration not stated) | -3 | -1.55
11 | COc1cc2c(cc1NC(=O)C(C)c1ccc([N+](=O)[O-])cc1)oc1ccccc12 (configuration not stated) | -2.25 | -1.25
12 | O=C(Nc1ccccc1C(=O)O)c1cc(S(=O)(=O)Nc2ccc(Br)cc2)ccc1Cl | -14.5 | -3.06
13 | Cc1cccc(C(=O)N2N=C(C(F)(F)F)CC2(O)C(C)(C)C)c1 (configuration not stated) | -2.49 | -0.95
14 | CCCOc1ccc(C(=O)Nc2ccc3nn(-c4ccc(OCC)cc4)nc3c2)cc1 | -3.37 | -1.2
15 | Cc1ccc2oc(-c3ccc(NC(=O)c4cccc(F)c4)c(C)c3)nc2c1 | -9.28 | -3.29
16 | O=C(c1ccc(Cn2c(=S)[nH]c3cc4c(cc3c2=O)OCO4)cc1)N1CCC(N2CCCCC2)CC1 | -3.36 | -0.889
17 | CC(C)C(NC(=O)c1ccccc1)C(=O)NC1=NCCS1 (configuration not stated) | -2 | -0.869
18 | CCOc1ccc(N2CC(C(=O)Nc3cc(C)ccn3)CC2=O)cc1 (configuration not stated) | -3.29 | -1.23
19 | O=C(Nc1ccccc1C(=O)Nc1ccc(Br)cn1)c1ccccc1 | -6.2 | -2.34
20 | O=c1[nH]c2ccc(N=Cc3ccc(-c4ccc([N+](=O)[O-])cc4)o3)cc2[nH]1 | -0.571 | -0.17
21 | O=C(c1ccc2c(=O)n(Cc3ccco3)c(=S)[nH]c2c1)N1CCOCC1 | -3.78 | -1.2
22 | C#CCOc1ccc2c(c1)c(C(C)=O)c(C)n2-c1ccc(OCC)cc1 | -1.52 | -0.66
23 | CCOC(=O)CCN1C(=O)C(=Cc2cccc(OC)c2)SC1=S | -4.87 | -1.55

Row | SMILES | corrected activity, negative = more killing [%] | z-score
24 | CC1=NN(C(=O)C(C)C)C(O)(c2ccccc2)C1 (configuration not stated) | -7.14 | -3.83
25 | COc1ccc(NC(=O)NCCc2ccncc2)cc1 | 0.111 | 0.0619
26 | COc1ccccc1N1C(=O)C2C(C(C)=O)=NN(c3ccc(Cl)cc3)C2C1=O (configuration not stated) | -1.87 | -0.704
27 | COc1ccccc1CNC(=O)c1sc2ncnc(N3CCOCC3)c2c1C | -0.847 | -0.308
28 | CCc1ccc(-c2nc3ccccc3c(C(=O)O)c2C)cc1 | -3.44 | -1.41
29 | Cc1ccc(-c2sc3nc(-c4ccccc4)ccc3c2N)c(C)c1 | -3.23 | -1.23
30 | Cc1ccc(S(=O)(=O)NN=Cc2ccc(I)cc2)cc1 | -2.58 | -0.82
31 | Cc1ccc2nc(-c3ccc(Cl)c(NC(=O)Cc4ccccc4)c3)oc2c1 | -3.3 | -1.77
32 | O=C(CCn1c(=O)c2sccc2n(Cc2cc(=O)n3ccccc3n2)c1=O)NCc1ccc2c(c1)OCO2 | -7.55 | -2.14
33 | Cc1ccc(C(=O)NC(=Cc2cccnc2)C(=O)Nc2ccc(I)cc2)cc1 | -0.444 | -0.23
34 | CC(=O)c1cccc(NC(=O)c2ccc(NS(=O)(=O)c3ccccc3)cc2)c1 | -4.58 | -1.71
35 | Cc1cc(Cl)ccc1OC(C)C(=O)n1cnc2ccccc21 (configuration not stated) | -1.02 | -0.42
36 | COC(=O)c1ccc(CN2CCN3CCCC3C2C)cc1 (configuration not stated) | -3.15 | -1.38
37 | Cc1ccc(OCCN2CCNCC2)c(Br)c1 | -2.45 | -1.36
38 | CC1CCC2C(=O)N(c3ccc(N4CC5(C)CC4CC(C)(C)C5)c([N+](=O)[O-])c3)C(=O)C2C1 (configuration not stated) | -1.82 | -0.661
39 | COC(=O)c1ccc(C=NN2CCN(c3ccccn3)CC2)cc1 | -4.57 | -2
40 | Cc1ccc(C=Cc2nc3ccccc3[nH]2)cc1 | 2.68 | 0.723
41 | O=C(Nc1ccc(Br)cc1)c1ccc(Cl)c(S(=O)(=O)N2CCCCCC2)c1 | -9.39 | -2.91
42 | O=C(NN=C1CCCCC1)C(=O)Nc1ccc(Cl)cc1 | -4.69 | -1.99
43 | NC(C(=O)O)C(O)c1cccc([N+](=O)[O-])c1 (configuration not stated) | -0.723 | -0.224
44 | Cc1ccc(-n2ncc3c(=O)[nH]c(SCC(C)C)nc32)cc1C | -9.35 | -2.29
45 | CC(C)c1ccc(OCC(=O)Nc2ccc3c(c2)OCCO3)cc1 | -2.45 | -0.869
46 | CC1CC(C)CN(C(=O)c2c[nH]c3ccc(S(=O)(=O)N4CCOCC4)cc3c2=O)C1 (configuration not stated) | -2.85 | -1.04
